Source: PubChem BioAssay
Tau fluor counter: Counterscreen qHTS for Inhibitors of Tau Fibril Formation, Fluorescence Polarization; tau K18 P301L Alexa594 fluorescence, heparin fibrillization; Potency, µM (top dose mostly 57.7 µM), for inactives: top-dose activity change, negative = decrease; 280,000 tested, 0.93% active; also: potency is read from the fitted curve at half-maximal effect; nearly all actives have a fitted effect of over 55% in size
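Human K18 P301L tau (15 uM unlabeled plus 0.24 uM Alexa 594-labeled, final) in 100 mM sodium acetate pH 7 was mixed with compound and 20 uM heparin and incubated 6 hr at 37 C.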
Tau fibril FP: qHTS for Inhibitors of Tau Fibril Formation, Fluorescence Polarization. Microtubule-associated protein tau (Homo sapiens), P10636. K18 P301L tau heparin fibrillization, Alexa594 FP, 6 h. Potency, µM (series often up to 57.7 µM), without a hit: at the highest dose activity, negative = inhibition, hits mostly inhibitors. 280,000 tested, 0.39% active; also: potency is read from the fitted curve at half-maximal effect; nearly all actives have a fitted effect of over 55% in size
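Human tau K18 […] P301L fragment, 15 uM unlabeled plus 0.24 uM Alexa 594-labeled tau (final), with compound and 20 uM heparin in 100 mM sodium acetate pH 7; 6 hr at 37 C, then Alexa 594 FP read.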
NPSR antag: qHTS Assay for Antagonists of the Neuropeptide S Receptor: cAMP Signal Transduction; Q6W5P4; CHO-NPSR cells, cAMP TR-FRET, antagonist mode; Potency, µM (highest dose often 38.3 µM), inactives show at the top dose activity change, negative = inhibition, actives largely listed as inhibitors; 220,000 tested, 1% active; also: potency is read from the fitted curve at half-maximal effect; nearly all actives have a fitted effect of over 50% in size
Target sequence (Q6W5P4 whole entry, looked up): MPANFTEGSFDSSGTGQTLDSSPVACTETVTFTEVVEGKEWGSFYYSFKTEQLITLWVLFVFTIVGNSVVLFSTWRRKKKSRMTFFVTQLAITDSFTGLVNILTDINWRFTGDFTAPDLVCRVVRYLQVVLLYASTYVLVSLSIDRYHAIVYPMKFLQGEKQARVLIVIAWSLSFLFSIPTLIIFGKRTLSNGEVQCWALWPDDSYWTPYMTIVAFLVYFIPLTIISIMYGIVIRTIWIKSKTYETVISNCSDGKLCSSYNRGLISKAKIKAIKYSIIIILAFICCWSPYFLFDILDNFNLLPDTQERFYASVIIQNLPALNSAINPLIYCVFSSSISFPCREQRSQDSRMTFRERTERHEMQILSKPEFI
JMJD2E inh: qHTS Assay for Inhibitors of Human Jumonji Domain Containing 2E (JMJD2E); Lysine-specific demethylase 4E (Homo sapiens), B2RXH2; JMJD2E catalytic domain, FDH-coupled NADH fluorescence (FDH is formaldehyde dehydrogenase); Potency, µM (top dose mostly 57.1 µM), for inactives: at the highest dose activity change, negative = inhibition, usual class: inhibitors; 230,000 tested, 1.6% active; active = well fitted inhibition curve with a large enough effect, not every such curve was filed as active; inconclusive = small, poorly fitted or top-dose-only effect, or another doubt; inactive = no such curve, though single readings can be large or run the other way;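 also: potency is read from the fitted curve at half-maximal effect; 0% = wells with enzyme and -100% = buffer wells without enzyme; nearly all actives have a fitted effect of over 50% in size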
Target sequence (B2RXH2 1-337 limits assumed): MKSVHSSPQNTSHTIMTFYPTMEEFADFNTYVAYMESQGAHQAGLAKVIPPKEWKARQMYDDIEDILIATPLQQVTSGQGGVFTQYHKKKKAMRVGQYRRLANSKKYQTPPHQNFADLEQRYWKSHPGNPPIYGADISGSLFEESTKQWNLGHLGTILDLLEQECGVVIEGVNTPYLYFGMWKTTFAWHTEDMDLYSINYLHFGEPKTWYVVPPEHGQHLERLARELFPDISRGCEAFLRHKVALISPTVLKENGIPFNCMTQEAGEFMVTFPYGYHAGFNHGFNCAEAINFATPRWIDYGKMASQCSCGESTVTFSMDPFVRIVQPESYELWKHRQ
PNC assembly inh: High Content Assay for Compounds that inhibit the Assembly of the Perinucleolar Compartment; PC3M PTB-GFP, PNC prevalence imaging, 16 h; hits give low values; activity change (PNC), negative = inhibition, % at 10 µM; 140,000 tested, 3.1% active;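 active = readout at or below -70, meaning at least 70% loss of cells showing the perinucleolar compartment, a nuclear body marking cancer cells; inconclusive = readout between -30 and a set limit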;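 also: plate controls were DMSO wells for no effect and camptothecin positive control wells for full effect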
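Read-out is percentage of cells bearing a perinucleolar compartment, from automated 20x imaging of fixed, Hoechst-stained PC3M PTB-GFP cells. Cells were seeded 4 h, then exposed 16 h to compound (23 nl of library stock) in duplicate plates.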
Tau fibril ThT: qHTS for Inhibitors of Tau Fibril Formation, Thioflavin T Binding; Microtubule-associated protein tau (Homo sapiens), P10636; recombinant tau K18 P301L (four-repeat tau fragment), heparin-induced fibrillization, ThT fluorescence; Potency, µM (top dose mostly 57.4 µM), without a hit: top-dose activity, negative = inhibition, usual class: inhibitors; 270,000 tested, 2.1% active; AID 1460, 2008; also: potency is read from the fitted curve at half-maximal effect; nearly all actives have a fitted effect of over 55% in size
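K18 P301L tau (15 uM + 0.24 uM Alexa 594-tagged), heparin 20 uM, NaOAc pH 7, 6 h 37 C; ThT 30 uM, 1 h RT, ex 450/em 510 nm.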
Numbers without * were called inactive; [ ] = another dose, or the depositor's remark. Compounds with a hit are over-represented: about 5.1% of the library has one in this group of screens. Unless noted, calls follow the shape of the dose curve; as a rule, active = well fitted curve in the direction sought with a large enough effect; inconclusive = small, poorly fitted or top-dose-only effect, or another doubt; inactive = no such curve, though single readings can be large; an effect the other way counts as inactive or inconclusive. Unless noted, % is scaled to controls: 0 for no effect and ±100 for the full control effect.

For O=C(CSc1nnc(Nc2ccccc2F)s1)Nc1cccc(S(=O)(=O)N2CCCCC2)c1 the results were Tau fluor counter inconclusive, Tau fibril FP inconclusive, NPSR antag -34%, JMJD2E inh -18%, PNC assembly inh 13 and Tau fibril ThT -5%.
`O=C(Nc1cccc(-c2csc(Nc3ccc(Cl)cc3)n2)c1)c1cc([N+](=O)[O-])cc(C(F)(F)F)c1` gave Tau fluor counter 7.1µM*[quencher], Tau fibril FP 5%, NPSR antag -53%, JMJD2E inh 2% and Tau fibril ThT inconclusive.
Screening COc1cc(C)ccc1OCCOc1c(Cl)cc(Cl)cc1Cl returned Tau fluor counter -13%, Tau fibril FP inconclusive, NPSR antag -18%[46.1 µM], JMJD2E inh 5%, PNC assembly inh inconclusive and Tau fibril ThT -8%.
CCC(=O)N1CCc2cc(Br)cc(S(=O)(=O)CCC(=O)NCc3ccccc3)c21 was read as Tau fluor counter -11%, Tau fibril FP -4% and Tau fibril ThT -3%.
Screening CC(CNC(=O)c1csc2c1CCCCC2)c1ccccc1 (centres undefined) returned Tau fluor counter -14%, Tau fibril FP -8% and Tau fibril ThT -10%.
CCOc1ccc(C2=Cc3cc(OC)c(OC)cc3C(=C(Cl)Cl)O2)cc1 was read as Tau fluor counter inconclusive, Tau fibril FP inconclusive, NPSR antag -8%[46.1 µM], JMJD2E inh 8%, PNC assembly inh 14 and Tau fibril ThT 18µM*.
Screening COc1ccc2[nH]cc(/C=N/NS(=O)(=O)c3ccc(C)cc3)c2c1 returned Tau fluor counter 13µM*[quencher], Tau fibril FP 15%, NPSR antag -8%, JMJD2E inh 1% and Tau fibril ThT inconclusive.
Screening O=Cc1ccc(-n2cncn2)cc1 returned Tau fluor counter -2%, Tau fibril FP 0%, NPSR antag 3%, JMJD2E inh 7.1µM* and Tau fibril ThT -8%.
`O=C(CSc1nnc(-c2ccccc2Cl)n1Cc1ccco1)Nc1ccc2c(c1)OCCO2` gave Tau fluor counter -15%, Tau fibril FP 9%, NPSR antag -16%[46.1 µM], JMJD2E inh -11%, PNC assembly inh -96* and Tau fibril ThT -11%.
Screening Cc1cnc(C)c(N(C)NC(=S)Nc2ccccc2)n1 returned Tau fluor counter 0%, Tau fibril FP -5%, NPSR antag -2%, JMJD2E inh -6%, PNC assembly inh -109* and Tau fibril ThT -1%.
For CC(=O)c1cccc(NC(=O)c2sc(-n3nc(C)c(Cc4ccccc4)c3C)nc2C)c1 the results were Tau fluor counter -20%, Tau fibril FP -13% and Tau fibril ThT -4%.
`Cc1cccc(OCCOCCn2c(-c3ccc(Cl)cc3)nc3ccccc3c2=O)c1C` gave Tau fluor counter -17%, Tau fibril FP inconclusive and Tau fibril ThT -8%.
For Cc1ccc(C)n1-c1ccc(C(=O)O)cc1 the results were Tau fluor counter -21%, Tau fibril FP -14%, NPSR antag -12%[46.1 µM], JMJD2E inh 14µM*, PNC assembly inh -4 and Tau fibril ThT inconclusive.
Screening NC(CO)C(=O)NNCc1ccc(O)c(O)c1O (centres undefined) returned Tau fluor counter inconclusive, Tau fibril FP 3.2µM*, NPSR antag inconclusive, JMJD2E inh 2.2µM*, PNC assembly inh 17 and Tau fibril ThT 3.2µM*.
CCCCn1c(=O)[nH]c2nc3cc(N)ccc3nc2c1=O was read as Tau fluor counter -7%, Tau fibril FP -12%, NPSR antag -24%[46.1 µM], JMJD2E inh -3%, PNC assembly inh -27 and Tau fibril ThT 3%.
For Oc1cccc(/C=N/NC(=S)Nc2cccnc2)c1O the results were Tau fluor counter 5%, Tau fibril FP 9%, NPSR antag 1%, JMJD2E inh 22µM*, PNC assembly inh inconclusive and Tau fibril ThT 4%.
N#C/C(=C\c1coc2ccc(O)cc2c1=O)C(=O)Nc1nc2ccccc2s1 was read as Tau fluor counter 28µM*[quencher], Tau fibril FP inconclusive, NPSR antag -48%, JMJD2E inh inconclusive and Tau fibril ThT 18µM*.
Screening COC(=O)C(CCSC)NC(=O)c1c(C)oc2ncn(CC(C)C)c(=O)c12 (centres undefined) returned Tau fluor counter -7%, Tau fibril FP 0% and Tau fibril ThT -1%.
For CCOC(=O)c1cccc(NC(=O)C2=C(C)C(=O)OC23CCCCC3)c1 the results were Tau fluor counter -25%, Tau fibril FP -6% and Tau fibril ThT -6%.
For COc1ccc(-c2[nH]c(-c3ccc(C)cc3)nc2SCC(=O)Nc2nccs2)cc1 the results were Tau fluor counter 18µM*[quencher], Tau fibril FP inconclusive, NPSR antag -11%, JMJD2E inh 2%, PNC assembly inh inconclusive and Tau fibril ThT inconclusive.
`CCOc1ccccc1NC(=O)N1CCc2c(sc(C)c2CC)C1c1ccccc1` (centres undefined) gave Tau fluor counter -9%, Tau fibril FP 3% and Tau fibril ThT -14%.
Screening COC(=O)CCC(=O)OC1(C)C(=O)C=C2C=C(CCCNC(=O)OC(C)(C)C)OC=C2C1=O (centres undefined) returned Tau fluor counter -6%, Tau fibril FP 4%, JMJD2E inh -2% and Tau fibril ThT -8%.
`CC(C)c1nnc(NC(=O)C2CCCCC2)s1` gave Tau fluor counter 6%, Tau fibril FP 7%, NPSR antag 4%[46.1 µM], JMJD2E inh -4%, PNC assembly inh -118* and Tau fibril ThT 1%.
For CCCCNS(=O)(=O)c1ccc2nc(SCC(=O)Nc3sccc3C#N)[nH]c2c1 the results were Tau fluor counter inconclusive, Tau fibril FP inconclusive, NPSR antag inconclusive, JMJD2E inh -8%, PNC assembly inh 6 and Tau fibril ThT -15%.
`O=C(Cn1ncc2c(=O)oc3ccccc3c21)NCC1CCCO1` (centres undefined) gave Tau fluor counter -5%, Tau fibril FP 0%, NPSR antag 7%, JMJD2E inh 12%, PNC assembly inh -119* and Tau fibril ThT -3%.
Screening N#C/C(=C\c1ccc(N2CCOCC2)o1)C(=O)Nc1ccc(O)cc1 returned Tau fluor counter -22%, Tau fibril FP -2%, NPSR antag -34%, JMJD2E inh -5% and Tau fibril ThT 14µM*.
Screening CCCc1nc2oc3c(NCC4CCCO4)ncnc3c2c2c1COC(C)(C)C2 (centres undefined) returned Tau fluor counter -3%, Tau fibril FP -1%, NPSR antag -6%[46.1 µM], JMJD2E inh inconclusive, PNC assembly inh inconclusive and Tau fibril ThT -1%.
`COc1cccc(NC(=O)Nc2nnc(N3C(C)CCCC3C)s2)c1` (centres undefined) gave Tau fluor counter 10µM*[quencher], Tau fibril FP inconclusive, NPSR antag -53%, JMJD2E inh -5% and Tau fibril ThT inconclusive.
